# The campaign covered roughly 39,000 compounds. About 3,300 (8.5%) were called active. The list comes from a sample in which actives are over-represented; it also holds similar structures and randomly drawn compounds.
# Test system: HepG2
# Experiment: cytotoxicity call (relative viability < 0.9)
# Details: 10 µM
row,SMILES,cytotoxicity call
1,COc1ccc(S(=O)(=O)Nc2cccc3c2O[C@H](CN(C)Cc2ccc(Oc4ccccc4)cc2)[C@H](C)CN([C@H](C)CO)C3=O)cc1,inactive
2,C[C@H]1CN([C@@H](C)CO)C(=O)c2c(c3ccccc3n2C)-c2ccccc2CO[C@H]1CN(C)C(=O)c1cc(Cl)cc(Cl)c1,inactive
3,O=C(Nc1ccc(-c2nc3ccc(NC(=O)c4ccc(Cl)cc4)cc3[nH]2)cc1)c1ccc(Cl)cc1,active
4,C=CCC[C@@H](Cc1ccc(F)cc1)C(=O)OC[C@@H](NC(=O)[C@@H](CC=C)CC(=O)N(CCO)Cc1ccccc1)c1ccccc1,active
5,C[C@H](CO)N1C[C@H](C)[C@H](CN(C)S(C)(=O)=O)Oc2ccc(NC(=O)Cn3cnnn3)cc2CC1=O,inactive
6,CCOC(=O)c1cc2c(c(-c3ccccc3)n1)[C@@H](CCO[Si](C)(C)C(C)(C)C)N(S(=O)(=O)C(C)(C)C)C2,inactive
7,Cc1ncc(NC(=O)c2ccc(CN3CCN(C)CC3)c(C(F)(F)F)c2)cc1Nc1nccc(-c2cccnc2)n1,active
8,C[C@@H]1CCCCO[C@H](CN(C)Cc2ccccc2)[C@H](C)CN([C@H](C)CO)C(=O)c2cc(NS(=O)(=O)c3ccc(F)cc3)ccc2O1,inactive
9,C[C@@H]1CN([C@H](C)CO)C(=O)c2cccc(NC(=O)Nc3cccc4ccccc34)c2O[C@H]1CN(C)C(=O)Nc1ccc2c(c1)OCO2,inactive
10,CCN(CC)CCCC(C)Nc1c2ccc(Cl)cc2nc2ccc(OC)cc12.Cl.Cl (centres undefined),active
11,NC(=O)COc1ccccc1,inactive
12,CC(=O)O[C@@H]1[C@@H]2C[C@@H]([C@H]1OC(C)=O)[C@@H]1C(=O)N(C)C(=O)[C@@H]21,active
13,C[C@@H]1CCCCO[C@@H](CN(C)Cc2ccc(C(F)(F)F)cc2)[C@H](C)CN([C@@H](C)CO)C(=O)c2cc(NC(=O)NC3CCCCC3)ccc2O1,active
14,C[C@H](CO)N1C[C@H](C)[C@H](CN(C)Cc2ccncc2)Oc2ccc(NS(=O)(=O)c3cccs3)cc2C1=O,inactive
15,C[C@H]1O[C@@H](O[C@H]2[C@@H](O)C[C@H](O[C@H]3[C@@H](O)C[C@H](O[C@H]4CC[C@@]5(C)[C@H](CC[C@@H]6[C@@H]5C[C@@H](O)[C@@]5(C)[C@@H](C7=CC(=O)OC7)CC[C@]65O)C4)O[C@@H]3C)O[C@@H]2C)C[C@H](O)[C@@H]1O,active
16,C[C@@H]1CN([C@@H](C)CO)C(=O)c2c(c3ccccc3n2C)-c2ccccc2CO[C@@H]1CN(C)Cc1ccc(O)cc1,inactive
17,C[C@H]1CCCCO[C@H](CN(C)C(=O)C2CCCCC2)[C@@H](C)CN([C@@H](C)CO)C(=O)c2cc(NC(=O)NC3CCCCC3)ccc2O1,inactive
18,C[C@@H]1CCCCO[C@@H](CN(C)C(=O)Nc2ccc(F)cc2)[C@H](C)CN([C@H](C)CO)C(=O)c2cc(NC(=O)Nc3ccccc3)ccc2O1,inactive
19,C[C@H](CO)N1C[C@H](C)[C@H](CN(C)C(=O)Nc2cc(F)ccc2F)Oc2cc(/C=C/c3ccccc3)ccc2S1(=O)=O,inactive
20,C[C@@H]1CN([C@H](C)CO)C(=O)Cc2cc(NS(=O)(=O)c3ccc(Cl)cc3)ccc2O[C@@H]1CN(C)C(=O)Nc1ccc(C(F)(F)F)cc1,inactive
21,C[C@H]1CN([C@@H](C)CO)C(=O)c2cc(NC(=O)Nc3cccc4ccccc34)ccc2O[C@H]1CN(C)S(=O)(=O)c1cccs1,inactive
22,COc1ccc(S(=O)(=O)N(C)C[C@@H]2OCCCC[C@@H](C)Oc3ccc(NS(=O)(=O)c4cn(C)cn4)cc3C(=O)N([C@@H](C)CO)C[C@H]2C)cc1,inactive

row,SMILES,cytotoxicity call
1,COc1ccc(NC(=O)Nc2ccc3c(c2)C(=O)N([C@@H](C)CO)C[C@H](C)[C@@H](CN(C)Cc2ccc(C(F)(F)F)cc2)OCCCC[C@@H](C)O3)cc1,active
2,Cc1ccc(OC(=O)N(C)C[C@@H]2OCc3ccccc3-c3ccccc3C(=O)N([C@@H](C)CO)C[C@H]2C)cc1,inactive
3,C[C@@H]1CN([C@@H](C)CO)C(=O)CCCn2nncc2CO[C@@H]1CN(C)S(=O)(=O)c1ccc2c(c1)OCCCO2,inactive
4,COc1cc(O)c(C(=O)c2ccccc2)cc1S(=O)(=O)O,inactive
5,C[C@H](CO)N1C[C@H](C)[C@@H](CN(C)C(=O)Nc2ccnc(N3CCOCC3)c2)OCc2cnnn2CCCC1=O,inactive
6,COc1ccc(S(=O)(=O)N(C)C[C@@H]2Oc3ncc(-c4ccccc4)cc3C(=O)N([C@H](C)CO)C[C@@H]2C)cc1,inactive
7,C[C@@H]1CCCCO[C@H](CN(C)C(=O)Cc2ccccc2)[C@H](C)CN([C@@H](C)CO)C(=O)c2cc(NC(=O)c3ccccc3)ccc2O1,inactive
8,CC(C)NC(=O)Nc1ccc2c(c1)CC(=O)N([C@@H](C)CO)C[C@H](C)[C@@H](CN(C)S(=O)(=O)c1ccc(Cl)cc1)O2,inactive
9,c1ccc(-c2nc(C34CC5CC(CC(C5)C3)C4)cs2)cc1,inactive
10,COc1ccc2c3c([nH]c2c1)[C@H](CO)N(C[C@]13CCN(CC1)C(=O)Nc1ccccc1)C(=O)Nc1ccc(cc1)F,active
11,C=CC[C@H](CC(=O)N(CCO)Cc1ccccc1)C(=O)N[C@@H](COC(=O)[C@H](CC=C)CC(=O)OC(C)(C)C)Cc1c[nH]c2ccccc12,inactive
12,O=C(CCCCCCC(=O)Nc1ccc([C@H]2O[C@H](CSc3nc(-c4ccccc4)c(-c4ccccc4)o3)C[C@H](c3ccc(NC(=O)CCCCCCC(=O)NO)cc3)O2)cc1)NO,inactive
13,Cc1ccc(S(=O)(=O)N(C)C[C@H]2OCCCC[C@H](C)Oc3ccc(NS(=O)(=O)c4ccc(F)cc4)cc3C(=O)N([C@@H](C)CO)C[C@@H]2C)cc1,inactive
14,C[C@@H]1CN([C@H](C)CO)C(=O)c2cc(NC(=O)Nc3ccc(C(F)(F)F)cc3)ccc2O[C@@H](C)CCCCO[C@@H]1CN(C)Cc1ccc(C(F)(F)F)cc1,inactive
15,N[C@H](c1ccc2c(c1)OCCO2)c1ccco1,inactive
16,O=C(C[C@H]1CC[C@@H]2[C@H](COC[C@H](O)CN2S(=O)(=O)c2cccc(Cl)c2)O1)NC1Cc2ccccc2C1,inactive
17,O=C(C[C@@H]1C[C@@H]2c3cc(NC(=O)c4ccc5c(c4)OCO5)ccc3O[C@@H]2[C@@H](CO)O1)NCCc1ccccc1,inactive
18,Cc1ccc(S(=O)(=O)N(C)C[C@H]2Oc3ccc(NC(=O)C4CC4)cc3CC(=O)N([C@@H](C)CO)C[C@@H]2C)cc1,inactive
19,C[C@@H]1CCCCO[C@H](CN(C)S(=O)(=O)c2cccs2)[C@H](C)CN([C@H](C)CO)C(=O)c2cc(NC(=O)C3CCCCC3)ccc2O1,inactive
20,COc1ccccc1S(=O)(=O)N(C)C[C@H]1Oc2cc(Br)ccc2S(=O)(=O)N([C@H](C)CO)C[C@H]1C,inactive
21,COc1ccc(CN(C)C[C@H]2OCCCC[C@@H](C)Oc3ccc(NC(=O)Nc4ccc5c(c4)OCO5)cc3C(=O)N([C@H](C)CO)C[C@@H]2C)cc1,inactive
22,CC(C)NC(=O)Nc1ccc2c(c1)CC(=O)N([C@H](C)CO)C[C@@H](C)[C@H](CN(C)S(=O)(=O)c1cn(C)cn1)O2,inactive

row,SMILES,cytotoxicity call
1,C[C@@H]1CN([C@H](C)CO)C(=O)c2cc(C3=CCCCC3)cnc2O[C@H]1CN(C)C(=O)CN1CCOCC1,active
2,C[C@@H]1O[C@@H](O[C@H]2[C@H](OC(=O)[C@]34CCC(C)(C)C[C@H]3C3=CC[C@H]5[C@@]6(C)CC[C@H](O[C@@H]7O[C@H](CO)[C@@H](O)[C@H](O)[C@H]7O)C(C)(C)[C@@H]6CC[C@@]5(C)[C@]3(C)C[C@H]4O)OC[C@H](O)[C@@H]2O)[C@H](O)[C@H](O[C@@H]2OC[C@H](O)[C@H](O)[C@H]2O)[C@H]1O[C@@H]1OC[C@@H](O)[C@H](O[C@@H]2OC[C@H](O)[C@H](O)[C@H]2O)[C@H]1O,active
3,C[C@H](CO)N1C[C@H](C)[C@@H](CN(C)S(=O)(=O)c2cn(C)cn2)Oc2ccc(NC(=O)CCC(F)(F)F)cc2C1=O,inactive
4,CC1=CC(=O)N(c2ccn(C)n2)C1=O,inactive
5,COc1c(C)c2c(c(O)c1CC=C(C)CCC(=O)O)C(=O)OC2,active
6,COC(=O)[C@H](Cc1ccc(-n2cc(-c3ccc(C(=O)NO)s3)nn2)cc1)N1CC2=C[C@H]([C@@H](O)Cc3ccccc3)n3c(=O)n(C)c(=O)n3[C@@H]2[C@@H](C2CC2)O1,inactive
7,CC(C)CC#Cc1ccc2c(c1)O[C@@H](CN(C)C(=O)C1CCOCC1)[C@H](C)CN([C@H](C)CO)S2(=O)=O,inactive
8,C[C@@H]1CN([C@H](C)CO)S(=O)(=O)c2ccc(C#CCN(C)C)cc2O[C@@H]1CN(C)S(=O)(=O)c1cccc(F)c1,inactive
9,C[C@@H]1CN([C@H](C)CO)C(=O)c2cc(C#CCN(C)C)cnc2O[C@H]1CN(C)Cc1ccc2c(c1)OCO2,inactive
10,COc1ccc(S(=O)(=O)Nc2ccc3c(c2)C(=O)N([C@H](C)CO)C[C@H](C)[C@H](CN(C)S(=O)(=O)c2cn(C)cn2)O3)cc1,inactive
11,C[C@H]1CN([C@@H](C)CO)S(=O)(=O)c2ccc(-c3cccnc3)cc2O[C@H]1CN(C)C(=O)c1ccc2c(c1)OCO2,inactive
12,C[C@@H]1CCCCO[C@H](CN(C)Cc2ccc3c(c2)OCO3)[C@@H](C)CN([C@H](C)CO)C(=O)c2cc(NC(=O)Nc3ccc(C(F)(F)F)cc3)ccc2O1,active
13,C[C@H]1CN([C@@H](C)CO)C(=O)c2cccc(NC(=O)Nc3ccc(F)cc3)c2O[C@@H]1CN(C)Cc1ccc(Cl)c(Cl)c1,inactive
14,C[C@H](CO)N1C[C@H](C)[C@H](CN(C)Cc2ccc(Oc3ccccc3)cc2)Oc2c(NC(=O)CCCCCC(=O)Nc3ccccc3N)cccc2C1=O,inactive
15,COc1cccc(C#Cc2ccc3c(c2)O[C@H](CN(C)C(C)=O)[C@H](C)CN([C@@H](C)CO)S3(=O)=O)c1,inactive
16,C[C@H](CO)N1C[C@H](C)[C@H](CN(C)Cc2ccc(Cl)c(Cl)c2)Oc2c(NC(=O)Nc3ccc(F)cc3)cccc2C1=O,inactive
17,C[C@H]1CN([C@@H](C)CO)C(=O)c2cccc(NC(=O)Nc3ccc4c(c3)OCO4)c2O[C@H]1CN(C)Cc1ccc(-c2ccccc2)cc1,inactive
18,C[C@H](CO)N1C[C@H](C)[C@@H](CN(C)Cc2ccc(-c3ccccc3)cc2)Oc2ccc(NC(=O)Nc3ccc(C(F)(F)F)cc3)cc2C1=O,inactive
19,CC(/C=C/C(=O)NO)=C\c1ccccc1OCc1cn(CC[C@@H]2OC(=O)[C@H](Cc3ccccc3)N3CC4=C[C@@H](C5CC5)n5c(=O)n(C)c(=O)n5[C@H]4[C@H]23)nn1,inactive
20,C[C@H](CO)N1C[C@H](C)[C@H](CN(C)Cc2ccc(Oc3ccccc3)cc2)Oc2ccc(NC(=O)Nc3cccc4ccccc34)cc2CC1=O,inactive
